Measured values reported in PubChem BioAssay AID1508600 (Functional Genomics Laboratory (NCATS/FGL), 2020).
Out of some 53,000 sequences screened, about 3,700 (7%) were called active. Only a selection was taken, and actives are over-represented in it overall. Values without a mark were called inactive.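 The calls were made as follows: active = gene knockdowns whose robust z-score for IL-1 alpha signal is at least 2 or at most -2, so actives lie on both sides; inactive = the rest.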

Assay: Components of the Cytosolic LPS Sensing Pathway: Gene Identification via Genome-wide siRNA Screen;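 also: robust z of the log signal after scaling to non-targeting control siRNA wells of the plate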
Details: RAW264.7 macrophages, IL-1a HTRF, actives lie on both sides, screened at 100 nM (by protocol), cells primed 5 h with Pam3CSK4 first
Procedure, shortened: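 RAW264.7 mouse macrophages reverse-transfected with single siRNAs (100 nM final) for 48h, primed with Pam3CSK4 for 5 hours, then transfected with LipidA for 24 hour. Supernatant IL-1a read by HTRF; values normalized to negative-control median, log-transformed robust z-scores.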

Sequence | z-score
CGGGAAACUUAGGUAUGAUTT against Olfr1009 | -3.05 (active)
GGACCAUGUGACAAAGCCUTT against Fam131b | 2.16 (active)
GGUCCAUUAGCUAAAUCUUTT against Mysm1 | 1.87
GGAUGCUGACAACAUAUACTT against Plk3 | -0.726
GGAAGAAAGAGUGUAUCAATT against Idi2 | 0.487
GCUUAUAACAGUUGAUGAGTT against Ndufs4 | -0.54
GGGACCAGAACAAAUACAATT against Klc3 | 4.06 (active)
GAUGUUCUUUGUCCACAUGTT against Olfr666 | -0.325
GGCAGACAUAAGGCUUUCUTT against Olfr1056 | -0.754
GCCUUGGUCCUUAAAUAUATT against Slc7a2 | -0.414
CCAUCUCUUACUAUCCAUGTT against Cmbl | -1.03
GCUGGCUGUUGGAUAAGUGTT against Olfr1112 | 2.45 (active)
CCAUUGAAAUUUCCAUCUGTT against Baalc | 0.115
UACUCGUGGUGUUUGCAAGTT against Olfr1154 | 0.873
CCUGAACAUAAAGUUUACUTT against Catsper4 | 0.209
GGUCCAGAGAAUGUUAUUATT against Spinkl | 0.263
CCAGCAAUAGUUCAGCAGATT against Ccdc82 | -2.72 (active)
CCUGCUCUAGAGAAGAAGUTT against Naxe | 0.879
GGAGAAGCCAAAAGAAUGCTT against Xrn2 | -0.76
CCGAGGACUAUUUGAAACGTT against Mrtfa | -1.46
GGAGAGCUGGAACAAUAGCTT against Bcl2l2 | 2.26 (active)
GGCUCAUCCCAAUGCUAUATT against Sdc3 | 0.304
UAGUCAUCUUCACUCUCCUTT against Olfr1249 | -0.907
GCUUGAGUAGUGCAGAAACTT against Jmjd1c | -1.15
GCAUUGUGCUCAAAUCUGCTT against C1qtnf7 | -0.168
GGUACUUUUACUCCCGAAGTT against Lgals3bp | -2.05 (active)
GGAAGAAGCAAAGAACUAUTT against Spg20 | 0.552
CCUGGUGCCUUUAUCUACCTT against Ctxn1 | 0.907
GCUGUCCUACUGAGCUUGCTT against Gdpgp1 | -0.0224
GCCUUUGCAUGGCAGUCUATT against Zfp825 | -0.716
